Laboratory results reported in the supplement of paper PMC13380429.

Key:
[1] = system: Vero E6 infected with SARS-CoV-2; experiment: morphology score (similarity to uninfected cells); higher = more like uninfected cells; settings: 24 h
[2] = system: Vero E6 infected with SARS-CoV-2; experiment: SARS-CoV-2 infection rate relative to infected DMSO; higher = more infection, active = 60 or less; settings: 24 h

Row | Compound | morphology score [1] | SARS-CoV-2 infection rate [2]
1 | Cc1ccc(NC(=O)c2ccc(CN3CC[C@H](N(C)C)C3)c(C(F)(F)F)c2)cc1Nc1nccc(-c2cncnc2)n1 [bafetinib] (0.833333 µM) | 0.358 | 104% (inactive)
2 | CCOC(=O)c1ccc(OC(=O)CCCCCNC(=N)N)cc1 [gabexate] (10 µM) | 0.0775 | 102% (inactive)
3 | C[C@H](CCC(=O)O)[C@H]1CC[C@H]2[C@@H]3[C@@H](O)C[C@@H]4C[C@H](O)CC[C@]4(C)[C@H]3CC[C@]12C [ursodiol] (10 µM) | -0.0233 | 106% (inactive)
4 | COc1cc(C(=O)NCc2ccc(OCCN(C)C)cc2)cc(OC)c1OC [trimethobenzamide] (10 µM) | 0.00196 | 110% (inactive)
5 | Cc1c(CN(C)C(=O)/C=C/c2cnc3c(c2)CCC(=O)N3)oc2ccccc12 (10 µM) | 0.182 | 94% (inactive)
6 | CC(=O)OC[C@H]1O[C@@](COC(C)=O)(O[C@H]2O[C@H](COC(C)=O)[C@@H](OC(C)=O)[C@H](OC(C)=O)[C@H]2OC(C)=O)[C@@H](OC(C)=O)[C@@H]1OC(C)=O [sucrose-octaacetate] (10 µM) | 0.0471 | 103% (inactive)
7 | Cn1cc(CCn2cnc(-c3cnn(C)c3)c2-c2ccc(C#N)cc2)cn1 (10 µM) | 0.0344 | 97% (inactive)
8 | CC(C)(C)c1ccc(CN2CCN(C(c3ccccc3)c3ccc(Cl)cc3)CC2)cc1 (centres undefined) [buclizine] (10 µM) | 0.307 | 90.5% (inactive)
9 | CC(OC(=O)OC1CCCCC1)OC(=O)C1=C(CSc2nnnn2CCN(C)C)CS[C@@H]2[C@H](NC(=O)Cc3csc(N)n3)C(=O)N12 (some centres undefined) [cefotiam-cilexetil] (10 µM) | -0.0288 | 109% (inactive)
10 | COc1ccc2c(c1)C(=O)N(CCc1ccc(S(=O)(=O)NC(=O)NC3CCCCC3)cc1)C(=O)C2(C)C [gliquidone] (10 µM) | 0.283 | 98.5% (inactive)
11 | CCCNC(=O)NS(=O)(=O)c1ccc(Cl)cc1 [chlorpropamide] (10 µM) | 0.266 | 79.5% (inactive)
12 | C=C[C@]1(C)CC[C@@H](C(=C)C)C[C@H]1C(=C)C [beta-elemene] (10 µM) | -0.205 | 111% (inactive)
13 | Oc1ccc(-c2c(-c3ccccc3)nn3c(C(F)(F)F)cc(C(F)(F)F)nc23)cc1 (10 µM) | 0.0465 | 104% (inactive)
14 | C#CCN(C)[C@H](C)Cc1ccccc1 [selegiline] (10 µM) | 0.0406 | 105% (inactive)
15 | N[C@@H](CC(=O)N1CCn2c(nnc2C(F)(F)F)C1)Cc1cc(F)c(F)cc1F [sitagliptin] (10 µM) | 0.0472 | 98% (inactive)
16 | Cc1ccc(-c2csc3ncnc(SCCC(=O)O)c23)cc1 (10 µM) | 0.15 | 103% (inactive)
17 | CC1CC(OC(=O)C(O)c2ccccc2)CC(C)(C)C1 (centres undefined) [cyclandelate] (10 µM) | 0.115 | 98% (inactive)
18 | N#C[C@@H]1CCCN1C(=O)CNC12CC3CC(CC(O)(C3)C1)C2 [vildagliptin] (10 µM) | 0.00182 | 91% (inactive)
19 | Nc1ccn([C@@H]2O[C@H](CO)[C@@H](O)C2(F)F)c(=O)n1 [gemcitabine] (0.833333 µM) | -0.00574 | 114% (inactive)

Row | Compound | morphology score [1] | SARS-CoV-2 infection rate [2]
20 | CCS(=O)(=O)Nc1ccc2c(c1)/C(=C(/Nc1ccc(CN3CCCCC3)cc1)c1ccccc1)C(=O)N2 [hesperadin] (10 µM) | -0.262 | 110% (inactive)
21 | O=C(CCN1CCN(C(=O)OCc2cc(Cl)cc(Cl)c2)CC1)c1ccc2[nH]c(=O)oc2c1 (10 µM) | 0.127 | 99.5% (inactive)
22 | CC[C@@]1([C@H]2O[C@H]([C@H]3O[C@@](O)(CO)[C@H](C)C[C@@H]3C)C[C@H]2C)CC[C@H]([C@@]2(C)CC[C@]3(C[C@H](O)[C@@H](C)[C@@H]([C@H](C)[C@H](OC)[C@@H](C)C(=O)O)O3)O2)O1 (10 µM) | 0.556 | 39% (active)
23 | CCOC(=O)Nc1nc2ccccc2[nH]1 [lobendazole] (10 µM) | 0.0965 | 101% (inactive)
24 | c1ccc(CCCN2CCN(CCOC(c3ccccc3)c3ccccc3)CC2)cc1 (10 µM) | 0.239 | 94% (inactive)
25 | NNC(=O)CN1C(=O)CN=C(c2ccccc2)c2cc(Br)ccc21 [gidazepam] (10 µM) | 0.101 | 100% (inactive)
26 | COc1cc(OC)c(C(=O)CCCCN2CCC3(CC2)NC(=O)NC3=O)cc1NS(=O)(=O)c1ccc(C(F)(F)F)cc1 (10 µM) | 0.222 | 93% (inactive)
27 | CN1CCN(Cc2ccc(-c3cnc4[nH]cc(-c5ccc6[nH]ccc6c5)c4c3)cc2)CC1 (0.833333 µM) | 0.84 | 61% (inactive)
28 | NC(=O)c1cccc(N)c1 [3-amino-benzamide] (10 µM) | -0.037 | 102% (inactive)
29 | COc1ccc2cc(CCC(C)=O)ccc2c1 [nabumetone] (10 µM) | 0.0377 | 118% (inactive)
30 | CCCN(CCC)CCc1cccc2c1CC(=O)N2 [ropinirole] (10 µM) | -0.139 | 112% (inactive)
31 | O=C1N(c2ccccc2)c2ccccc2C1(Cc1ccncc1)Cc1ccncc1 [linopirdine] (10 µM) | 0.249 | 91% (inactive)
32 | COc1ccc(-c2oc3cc(OC)ccc3c2C(=O)c2ccc(C#N)cc2)cc1 (10 µM) | 0.111 | 97% (inactive)
33 | CC(COc1ccccc1)NC(C)C(O)c1ccc(O)cc1 (centres undefined) [isoxsuprine] (10 µM) | 0.0115 | 109% (inactive)
34 | Fc1ccc(Cn2c(NC3CCNCC3)nc3ccccc32)cc1 [tecastemizole] (10 µM) | -0.00173 | 111% (inactive)
35 | OC[C@H]1O[C@@H](c2ccc(Cl)c(Cc3ccc(O[C@H]4CCOC4)cc3)c2)[C@H](O)[C@@H](O)[C@@H]1O [empagliflozin] (10 µM) | -0.159 | 106% (inactive)
36 | CCC(C)(CN(C)C)OC(=O)c1ccccc1 (centres undefined) [amyleine] (10 µM) | -0.104 | 120% (inactive)
37 | N#Cc1c(N)nc(SCc2csc(-c3ccc(Cl)cc3)n2)c(C#N)c1-c1ccc(OCCO)cc1 [capadenoson] (10 µM) | -0.145 | 115% (inactive)
38 | CCOC(=O)[C@H](CCc1ccccc1)N[C@H]1CS[C@H](c2cccs2)CN(CC(=O)O)C1=O [temocapril] (10 µM) | 0.0304 | 114% (inactive)

Row | Compound | morphology score [1] | SARS-CoV-2 infection rate [2]
39 | O=C1[C@H]2CCCC[C@H]2C(=O)N1CCCCN1CCN(c2nsc3ccccc23)CC1 [perospirone] (10 µM) | 0.0481 | 115% (inactive)
40 | CCCCC1C(=O)N(c2ccccc2)N(c2ccccc2)C1=O [phenylbutazone] (10 µM) | 0.209 | 97.5% (inactive)
41 | C=CC[N+]1([C@H]2C[C@H]3[C@@H]4CC[C@H]5C[C@H](O)[C@@H](N6CCOCC6)C[C@]5(C)[C@H]4CC[C@]3(C)[C@H]2OC(C)=O)CCCC1 (10 µM) | 0.061 | 110% (inactive)
42 | C[C@H]1O[C@@H](O[C@H]2[C@@H](O)C[C@H](O[C@H]3[C@@H](O)C[C@H](O[C@H]4CC[C@@]5(C)[C@H](CC[C@@H]6[C@@H]5C[C@@H](O)[C@]5(C)[C@@H](C7=CC(=O)OC7)CC[C@]65O)C4)O[C@@H]3C)O[C@@H]2C)C[C@H](O)[C@@H]1O [digoxin] (0.833333 µM) | -0.256 | 98% (inactive)
43 | COC(=O)C1=C(C)NC(C)=C(C(=O)OCCSc2ccccc2)[C@@H]1C (10 µM) | 0.0793 | 94.5% (inactive)
44 | CC(=O)Oc1ccccc1C(=O)Oc1cccc(CO[N+](=O)[O-])c1 (10 µM) | 0.178 | 101% (inactive)
45 | CC(C)(Oc1ccc(Cl)cc1)C(=O)N1CSCC1C(=O)O (centres undefined) [timofibrate] (10 µM) | 0.0255 | 106% (inactive)
46 | CC(=O)N1CCN(c2ccc(OC[C@@H]3CO[C@@](Cn4ccnc4)(c4ccc(Cl)cc4Cl)O3)cc2)CC1 (racemic) [ketoconazole] (10 µM) | 0.0784 | 108% (inactive)
47 | C[C@@H](O)[C@H]1C(=O)N2C(C(=O)O)=C(SCCNC=N)C[C@H]12 [imipenem] (10 µM) | -0.161 | 114% (inactive)
48 | O=C(Nc1cccc(Nc2ncc(Br)c(NCCc3cnc[nH]3)n2)c1)N1CCCC1 (10 µM) | -0.00186 | 110% (inactive)
49 | O=C1NC(=O)C(c2ccccc2)(c2ccccc2)N1 [phenytoin] (10 µM) | 0.168 | 97% (inactive)
50 | Fc1ccc(-c2cncc(CN3CCN(c4cccc5c4OCCO5)CC3)c2)cc1 [adoprazine] (10 µM) | 0.131 | 101% (inactive)
51 | CCOC(=O)C1=C(C)NC(c2ccccc2)=C(C(=O)OCc2ccc([N+](=O)[O-])cc2)[C@@H]1C#Cc1ccccc1 (10 µM) | 0.304 | 89% (inactive)
52 | N[C@H](Cc1cc(I)c(Oc2ccc(O)c(I)c2)c(I)c1)C(=O)O [liothyronine-(isomer)] (10 µM) | 0.127 | 106% (inactive)
53 | O=S(=O)(Cc1ccccc1)Nc1ccc(-c2ccc3c(cnn3-c3ccc(F)cc3)c2)c(C(F)(F)F)c1 (10 µM) | 0.22 | 91.5% (inactive)
54 | Cc1nn(C)c2c1C(c1cccc(Cl)c1)=NCCN2 [zometapine] (10 µM) | 0.136 | 104% (inactive)
55 | C[N+]1(CCCCC[N+]2(C)CCCC2)CCCC1 [pentolinium] (10 µM) | -0.0223 | 102% (inactive)
56 | CC1(C)S[C@@H]2[C@H](NC(=O)COc3ccccc3)C(=O)N2[C@H]1C(=O)O [penicillin-v-potassium] (10 µM) | -0.0155 | 116% (inactive)
57 | CC(C)C[C@@H](NC(=O)[C@H](C)NC(=O)CNC(=O)[C@@H](NC=O)C(C)C)C(=O)N[C@@H](C)C(=O)N[C@@H](C(=O)N[C@H](C(=O)N[C@@H](C(=O)N[C@@H](Cc1c[nH]c2ccccc12)C(=O)N[C@H](CC(C)C)C(=O)N[C@@H](Cc1c[nH]c2ccccc12)C(=O)N[C@H](CC(C)C)C(=O)N[C@@H](Cc1c[nH]c2ccccc12)C(=O)N[C@H](CC(C)C)C(=O)N[C@@H](Cc1c[nH]c2ccccc12)C(=O)NCCO)C(C)C)C(C)C)C(C)C [gramicidin] (10 µM) | -0.258 | 100% (inactive)
